Bioassay records: PubChem, Sanford-Burnham Center for Chemical Genomics
CYP2C19 inh = human CYP2C19 inhibition | CYP2C19 Supersomes, luciferin-H EGE luminescence, 30 min | inhibition, % at 5 µM | 96,000 compounds, 21% hits;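 active = CYP2C19 inhibition above a set limit at 5 µM in the primary screen, cut at about 50% in these data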;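 note: plate controls were negative control wells for no effect and 2.5 mM tranylcypromine positive control for full effect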
CYP2C9 act = CYP2C9 (human) activation. P11712. recombinant CYP2C9, luciferin-H conversion, luminescence; stronger effect = higher value; factor 1 = untreated enzyme, 0 = blocked. activation factor at 5 µM. 96,000 compounds, 1.4% hits;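 active = activation factor of 2 or more for CYP2C9 at a 5 µM dose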;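 note: 0 = sulfaphenazole-blocked wells and 1 = vehicle-only wells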
Target sequence (P11712 whole entry, looked up): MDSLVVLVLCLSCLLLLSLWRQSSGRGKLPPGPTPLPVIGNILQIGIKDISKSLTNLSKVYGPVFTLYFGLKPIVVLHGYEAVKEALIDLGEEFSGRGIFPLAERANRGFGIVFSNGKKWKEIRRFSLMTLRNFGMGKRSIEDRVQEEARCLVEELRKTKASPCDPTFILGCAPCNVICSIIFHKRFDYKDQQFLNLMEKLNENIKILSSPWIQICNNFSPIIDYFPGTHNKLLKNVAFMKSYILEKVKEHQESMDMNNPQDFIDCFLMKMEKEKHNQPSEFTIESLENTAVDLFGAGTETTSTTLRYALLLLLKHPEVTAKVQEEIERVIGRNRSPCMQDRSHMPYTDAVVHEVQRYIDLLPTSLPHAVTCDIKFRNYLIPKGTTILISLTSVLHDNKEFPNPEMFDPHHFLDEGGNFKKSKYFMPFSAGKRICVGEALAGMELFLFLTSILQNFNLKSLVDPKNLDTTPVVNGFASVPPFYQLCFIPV
CYP2C9 inh = human CYP2C9 inhibition. CYP2C9 Supersomes, luciferin-H conversion, luminescence. 96,000 compounds, 20% hits. AID 777. inhibition, % at 5 µM. P11712;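 active = blocking of liver enzyme CYP2C9 beyond about 50% at 5 µM, limit read from the data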
PLAP act = human PLAP activation; P05187; purified PLAP enzyme, luminescent substrate read-out; stronger effect = higher value; activation fold at 20 µM; 96,000 compounds, 1.2% hits; AID 696; in the data active = activation fold above about 2
CYP2C19 activ = activators of human cytochrome P450 2C19 | P33261 | recombinant CYP2C19, luciferin-H EGE luminescence; stronger effect = higher value; 0 = fully inhibited enzyme, 1 = untreated enzyme | activation factor at 5 µM | 96,000 tested, under 10 active | AID 1025;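 active = activation factor of at least 2 at 5 µM in the primary screen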;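 note: 0 = wells with 2.5 mM tranylcypromine and 1 = vehicle-only wells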
Numbers without * were called inactive. Shown are actives, neighbours in structure and some others; about 31% of the full set was active somewhere.

SMILES | CYP2C19 inh | CYP2C9 act | CYP2C9 inh | PLAP act | CYP2C19 activ
COc1cc(CNC2CCCCCC2)cc(OC)c1OC | 2 | 1.2 | -21 | 1 | 1
N#CCCn1nc(-c2ccccc2)cc1Nc1ccccc1NC(=O)c1cccs1 | 97* | 0 | 96* | 1.6 | 0
CCCN(Cc1ccccc1)S(=O)(=O)c1ccc(N2C(=O)CCC2=O)cc1 | 24 | 0.6 | 42 | 1 | 0.8
COC(=O)C1=C(N)Oc2cc(C)n(Cc3ccccc3)c(=O)c2C1c1ccccc1 (stereo not given) | 45 | 0.3 | 75* | 1 | 0.6
COc1cc2c(cc1OC)CN(C(=O)COc1ccc(C#N)cc1)CC2 | 21 | 0.6 | 36 | 1 | 0.8
COC(=O)c1ccc(NC(=S)N2CCN(Cc3ccc(Cl)cc3)CC2)cc1 | 16 | 0.7 | 29 | 1.1 | 0.8
COc1ccc(CCNC(=O)CCNS(=O)(=O)c2cccc3nonc23)cc1OC | 72* | 0.8 | 18 | 1.2 | 0.3
CCc1c(C)c(C#N)c2nc3ccccc3n2c1NCc1ccco1 | 42 | 0.3 | 71* | 1 | 0.6
Cc1nc(SCC(=O)N2CCC(C(N)=O)CC2)n[nH]1 | 13 | 1 | -1 | 0.9 | 0.9
COc1ccc(NC2CS(=O)(=O)CC2OC(=O)c2ccc(F)cc2)cc1 (stereo not given) | 3 | 1 | 0 | 0.9 | 1
COCC(C)NCc1cccc(C)c1 (stereo not given) | 15 | 1.1 | -10 | 1.1 | 0.9
COc1ccc(N2CCN(S(=O)(=O)/C=C/c3ccccc3)CC2)cc1 | 6 | 1 | -1 | 0.5 | 0.9
O=C(CN1C(=O)C2C3C=CC(C3)C2C1=O)Nc1nc(SCc2ccc(Cl)cc2)n[nH]1 (stereo not given) | 60* | 0.7 | 32 | 2.3* | 0.4
CC(C)C(C(=O)NCC1CCCO1)N(Cc1ccco1)C(=O)CNS(=O)(=O)c1ccccc1 (stereo not given) | 24 | 0.9 | 15 | 1.5 | 0.8
COCCn1c(C)cc(C(=O)CN2C(=O)NC3(CCCCCCC3)C2=O)c1C | 25 | 3.9* | -285 | 1.6 | 0.8
CCN(Cc1ccccc1)S(=O)(=O)c1ccc(C(=O)Nc2nnc(C3CC3)o2)cc1 | 2 | 0.1 | 88* | 1.5 | 1
CCOc1cc(C2C(C(=O)OC)=C(C)N=C3SC(C)C(=O)N32)ccc1OC(C)=O (stereo not given) | 64* | 0.4 | 59* | 1.2 | 0.4
CCOC(=O)C1=C(O)CSC1=Nc1ccc(Cl)cc1 | 38 | 0.8 | 20 | 1 | 0.6
N#Cc1c(-c2ccccc2)ccn(Cc2ccc(Cl)cc2)c1=O | 36 | 0.5 | 54* | 0.8 | 0.6
O=c1cc(-c2ccccc2)nc2nc(CCc3ccccc3)[nH]n12 | -12 | 0.3 | 72* | 1 | 1.1
CCn1c2ccccc2c2cc(/C=N/n3cn[nH]c3=S)ccc21 | 81* | 0.7 | 32 | 1.2 | 0.2
CCOC(=O)c1c(NC(=O)CSc2nc3cccnc3n2C)sc(C(C)=O)c1C | 27 | 0.3 | 69* | 0.9 | 0.7
Cc1ncc(N=Nc2ccccc2)c(-c2ccccc2)n1 | 19 | 0.9 | 6 | 1 | 0.8
CCOC(=O)C1=C(C)N=C2c3ccccc3C(=O)C2C1c1ccc(C)cc1 (stereo not given) | 24 | 0.3 | 69* | 1.2 | 0.8
CCNC(=S)NNC(=O)c1cc(-c2cc(C)ccc2C)nc2ccccc12 | 26 | 0.3 | 66* | 1.8 | 0.7
SMILES | CYP2C19 inh | CYP2C9 act | CYP2C9 inh | PLAP act | CYP2C19 activ
O=C(c1ccco1)N1CCCN(C(=O)c2ccco2)CC1 | 15 | 1.2 | -19 | 0.8 | 0.8
COc1ccc2nc(SCC(=O)N(C)C3CCCCC3)c(C#N)cc2c1 | 37 | 1 | 0 | 1.3 | 0.6
CC(C)C(=O)Nc1nnc(SCC(=O)NCc2cccs2)s1 | 3 | 1 | -2 | 1.2 | 1
CC(=NCCCn1ccnc1)c1c(-c2ccccc2)[nH]n(-c2nc3ccccc3s2)c1=O | 99* | 0 | 98* | 2* | 0
COc1ccc(C2C(C#N)=C(N)Oc3cc(C)n(Cc4ccncc4)c(=O)c32)cc1 (stereo not given) | 62* | 0.3 | 72* | 1 | 0.4
CCOC(=O)c1nn(-c2ccc(F)cc2)c(C)c1C(C)=O | 99* | 0.8 | 19 | 0.9 | 0
CSc1nc(C)cc(-n2ccc(=O)[nH]c2=O)n1 | -20 | 1.3 | -26 | 1 | 1.2
CC(C)C1=C2OC(N)=C(C#N)C(C#N)=C2C(C)CC1 (stereo not given) | 15 | 0.9 | 10 | 1 | 0.8
COc1nc(-c2ccccc2)ccc1-c1noc(COc2ccccc2)n1 | 28 | 0.5 | 48 | 1 | 0.7
NC(=O)CSc1nnc2sc3ccccc3n12 | -5 | 1.1 | -13 | 1 | 1.1
Cc1ccc2c(c1)N(CC(=O)N1CCCc3ccccc31)C(=O)CO2 | 34 | 0.9 | 10 | 0.9 | 0.7
COc1ccc(/C(N)=N/OC(=O)CSc2ccccc2)cc1OC | 28 | 0.7 | 29 | 1 | 0.7
O=[N+]([O-])c1ccccc1NCCNc1ncc(C(F)(F)F)cc1Cl | -9 | 1 | 0 | 1.1 | 1.1
CCc1nc2ccccc2c(C(=O)Oc2cccc3cccnc23)c1C | -2 | 0.9 | 6 | 0.9 | 1
N#Cc1ccc(C(=O)Nc2ccc(N3CCN(C(=O)c4ccco4)CC3)cc2)c(F)c1 | 12 | 0.8 | 20 | 0.8 | 0.9
O=S(=O)(c1ccc2ccccc2c1)N(CC(O)CN1CCOCC1)c1ccccc1 (stereo not given) | 11 | 0.8 | 20 | 1.5 | 0.9
O=C(CSc1nnnn1-c1ccc2c(c1)OCCO2)c1cccc2c1OCCO2 | 71* | 0.7 | 29 | 0.8 | 0.3
CCN(CC(=O)NCc1ccc(F)cc1)Cc1nc2cc(Cl)ccc2c(=O)[nH]1 | 41 | 0.4 | 60* | 2.7* | 0.6
CC(C)CC(c1nnnn1Cc1ccccc1)N1CCN(C(=O)c2ccco2)CC1 (stereo not given) | 87* | 0.3 | 65* | 1.6 | 0.1
CCOC(=O)N1CCC(N2Cc3cccc(C(=O)NCc4ccc(C)cc4)c3C2=O)CC1 | 25 | 0.3 | 70* | 1.4 | 0.8
CCOC(=O)C1(C(F)(F)F)N=C(C(F)(F)F)Nc2ccccc21 (stereo not given) | 54* | 0.3 | 66* | 1.1 | 0.5
COc1cc2c(cc1OC)C(c1ccccc1)N(C(=O)CCl)CC2 (stereo not given) | 39 | 0.6 | 40 | 1 | 0.6
COc1ccc(S(=O)(=O)N(C)CC(=O)Nc2ccc3c(c2)OCO3)cc1OC | 25 | 0.9 | 15 | 0.9 | 0.8
CCn1c(SCC(=O)Nc2cccc(NC(C)=O)c2)nnc1C(C)C | -13 | 1.2 | -22 | 1.2 | 1.1
Cc1cc(OCC(=O)NCCCN(C)C)cc(C)c1Br | 8 | 1.2 | -23 | 1.9 | 0.9
COc1ccc(CCNC(=O)C2CCN(Cc3nc(-c4ccccc4F)oc3C)CC2)cc1OC | -9 | 1.1 | -8 | 1.7 | 1.1
CC1CN(c2nc3ccccc3nc2C(C#N)C(=O)NCc2ccc3c(c2)OCO3)CC(C)O1 (stereo not given) | 19 | 0.6 | 40 | 1.3 | 0.8
CC(C)(C)n1cnc2cc(NS(=O)(=O)c3ccccc3)ccc21 | 79* | 0.7 | 28 | 0.9 | 0.2
